Reference: PubChem BioAssay (NCATS)
Records with an inconclusive call do not appear. Activity calls are given as the source filed them. Unless noted, calls come from the whole dose curve; as a rule, active = well fitted curve in the direction sought with a large enough effect; inconclusive = small, poorly fitted or top-dose-only effect, or another doubt; inactive = no such curve, though single readings can be large; an effect the other way counts as inactive or inconclusive.

Tests used:
[1] = NS1 protein of Zika virus - qHTS assay to identify small molecule inhibitors in human HEK 293 cells (AID 1347053); note: series mostly up to about 46 µM; nearly all actives have a fitted effect of over 55% in size
Summary of the method: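 HEK 293; 20 h pre-culture, 37 C/5% CO2; cpd 1 h pre-infection; ZIKV MR766, MOI = 0.5, 24 h, 37 C; TR-FRET NS1 readout (two anti-NS1 Abs); norm. to no-virus vs infected.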

[2] = qHTS for Inhibitors of the Functional Ribonucleoprotein Complex (vRNP) of Lassa (LASV) Arenavirus: LASV Primary Screen - GLuc reporter signal (AID 1347082; calls by dose curve; tested in HEK293 reporter line; note: series mostly up to about 57 µM; nearly all actives have a fitted effect of over 60% in size)
[3] = qHTS for Inhibitors of the Functional Ribonucleoprotein Complex (vRNP) of Lassa (LASV) Arenavirus: Viability assay - alamar blue signal for LASV Primary Screen (AID 1347083; calls by dose curve; tested in HEK293 reporter line; note: series mostly up to about 57 µM; nearly all actives have a fitted effect of over 80% in size)
[4] = qHTS for Inhibitors of the Functional Ribonucleoprotein Complex (vRNP) of Lymphocytic Choriomeningitis Arenaviruses (LCMV): Viability assay - alamar blue signal for LCMV Primary Screen (AID 1347085; calls by dose curve; tested in HEK293 reporter line; note: series mostly up to about 57 µM; nearly all actives have a fitted effect of over 80% in size)
[5] = target: Nucleoprotein (Lymphocytic choriomeningitis virus (strain Armstrong)) (UniProt P09992); assay: qHTS for Inhibitors of the Functional Ribonucleoprotein Complex (vRNP) of Lymphocytic Choriomeningitis Arenaviruses (LCMV): LCMV Primary Screen - GLuc reporter signal (AID 1347086; calls by dose curve; note: series mostly up to about 57 µM; nearly all actives have a fitted effect of over 70% in size)
Chain of Nucleoprotein (Lymphocytic choriomeningitis virus (strain Armstrong)) (P09992 whole entry, looked up): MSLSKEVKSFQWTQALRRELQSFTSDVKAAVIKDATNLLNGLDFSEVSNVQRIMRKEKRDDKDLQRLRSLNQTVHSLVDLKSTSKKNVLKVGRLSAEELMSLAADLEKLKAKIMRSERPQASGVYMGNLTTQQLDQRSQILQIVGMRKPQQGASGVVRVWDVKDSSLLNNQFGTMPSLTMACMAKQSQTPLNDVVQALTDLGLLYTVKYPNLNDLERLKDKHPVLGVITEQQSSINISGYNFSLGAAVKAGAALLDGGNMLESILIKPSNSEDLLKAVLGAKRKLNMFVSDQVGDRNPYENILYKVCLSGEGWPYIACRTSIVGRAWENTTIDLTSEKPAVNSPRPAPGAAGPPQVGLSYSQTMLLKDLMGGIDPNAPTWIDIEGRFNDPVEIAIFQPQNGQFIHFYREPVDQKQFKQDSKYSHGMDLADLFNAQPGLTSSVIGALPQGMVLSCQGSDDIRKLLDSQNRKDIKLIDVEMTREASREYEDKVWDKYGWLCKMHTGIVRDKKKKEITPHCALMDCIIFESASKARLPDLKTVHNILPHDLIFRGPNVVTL

[6] = qHTS of pediatric cancer cell lines to identify multiple opportunities for drug repurposing: Primary screen for TC32 cells (AID 1347089); note: nearly all actives have a fitted effect of over 60% in size
Summary of the method: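 qHTS, TC32, 48 h drug treatment, CellTiter-Glo luminescence as a proxy for metabolically active cells; primary top concentration 46 µM (MIPE 11-pt, NPC 8-pt); confirmatory 11-pt.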

[7] = qHTS of pediatric cancer cell lines to identify multiple opportunities for drug repurposing: Primary screen for DAOY cells (AID 1347090); note: series mostly up to about 46 µM; nearly all actives have a fitted effect of over 55% in size
Summary of the method: (§1)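 Viability measured as metabolically active cells via CellTiter-Glo luminescence following 48 hours of compound exposure, 11-point dilutions in confirmatory testing. 500-1,000 cells/well plated 5 hours before dosing; controls were DMSO and 2.3 µM bortezomib.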

[8] = qHTS of pediatric cancer cell lines to identify multiple opportunities for drug repurposing: Primary screen for A673 cells (AID 1347092); note: nearly all actives have a fitted effect of over 45% in size
Summary of the method: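 Luminescence from CellTiter-Glo, taken after 15 min at room temperature, served as the proxy for metabolically active cells following 48 h treatment. Both potency and efficacy were taken from curves fitted to the titration data.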

[9] = qHTS of pediatric cancer cell lines to identify multiple opportunities for drug repurposing: Primary screen for SK-N-MC cells (AID 1347093); note: potency is the fitted concentration of half-maximal effect
Summary of the method: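 Metabolically active cells were quantified by ATP-dependent luminescence (CellTiter-Glo, 15 min at room temperature) following 48 h treatment. Cells had been plated at 500-1,000 per well and settled for 5 h beforehand.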

[10] = qHTS of pediatric cancer cell lines to identify multiple opportunities for drug repurposing: Primary screen for BT-37 cells (AID 1347094); note: series mostly up to about 57 µM
Summary of the method: (§2)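 Readout: CellTiter-Glo luminescence, 48 h treatment. Controls DMSO (neutral) and bortezomib 2.3 µM final (positive). Potency and efficacy taken from primary-screen concentration-response curves.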

[11] = qHTS of pediatric cancer cell lines to identify multiple opportunities for drug repurposing: Primary screen for NB-EBc1 cells (AID 1347095)
Summary of the method: as §2

[12] = P-glycoprotein substrates identified in KB-8-5-11 adenocarcinoma cell line, qHTS therapeutic library screen (AID 1346987); note: nearly all actives have a fitted effect of over 65% in size; note: potency is the fitted concentration of half-maximal effect
Summary of the method: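 KB-8-5-11: colchicine-selected sub-line of KB-3-1 over-expressing P-gp; assay medium lacked colchicine. 72 h drug exposure at 37 degree C, CellTiter-Glo.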

[13] = qHTS of pediatric cancer cell lines to identify multiple opportunities for drug repurposing: Primary screen for SJ-GBM2 cells (AID 1347091); note: potency is the fitted concentration of half-maximal effect
Summary of the method: as §1

[14] = qHTS of pediatric cancer cell lines to identify multiple opportunities for drug repurposing: Primary screen for U-2 OS cells (AID 1347096); note: nearly all actives have a fitted effect of over 50% in size
Summary of the method: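 Viability after 48 h compound treatment at 37C, 500-1,000 cells/well, read as ATP luminescence with CellTiter-Glo. Primary screens used 11-point (MIPE, 0.78 nM-46 µM) or 8-point (NPC, 0.59 nM-46 µM) final concentrations; follow-up screens used 11-point dilutions.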

Measured: Potency

C[C@]12CC[C@H]3[C@@H](CCC4=CC(=O)CC[C@@H]43)[C@@H]1CC[C@@H]2OC(=O)CCc1ccco1
inactive: [1] | [2] | [3] | [4] | [5] | [6] | [7] | [8] | [9] | [10] | [11]

COP(=S)(OC)SCN1C(=O)c2ccccc2C1=O
inactive: [12] | [1] | [2] | [3] | [4] | [5] | [6] | [13] | [10]

CN1CC[C@]23c4c5ccc(O)c4O[C@H]2[C@@H](O)C=C[C@H]3[C@H]1C5
inactive: [12] | [1] | [2] | [3] | [4] | [5] | [6] | [7] | [10] | [14]

c1ccc(N2CCNCC2)cc1
inactive: [1] | [2] | [3] | [4] | [5] | [6] | [7] | [13] | [8] | [10] | [11]

CC(C)NC(C)C
inactive: [12] | [1] | [2] | [3] | [4] | [5] | [6] | [7] | [8] | [9] | [10] | [14]

C[C@@H]1CC2=CC(=O)CC[C@@H]2[C@H]2CC[C@@]3(C)[C@@H](CC[C@]3(C)O)[C@@H]21
inactive: [1] | [2] | [3] | [4] | [5] | [6] | [7] | [8] | [9] | [10] | [11]

c1ccc(CN2CCNCC2)cc1
inactive: [12] | [1] | [2] | [3] | [4] | [5] | [6] | [7] | [8] | [9] | [10] | [14]

C[C@]12CCC(=O)C=C1CC[C@@H]1[C@H]3CC[C@](C)(O)[C@@]3(C)CC[C@@H]12
active: [12] 31.6 µM | [13] 49 µM | [9] 30.9 µM
inactive: [2] | [3] | [5]

COc1cc(OC)c(OC)cc1C=O
inactive: [12] | [1] | [2] | [3] | [4] | [5] | [6] | [7] | [8] | [10] | [11]

CC(C)=CC1C(C(=O)OCN2C(=O)C3=C(CCCC3)C2=O)C1(C)C (centres undefined)
inactive: [12] | [1] | [2] | [3] | [4] | [5] | [6] | [7] | [8] | [10] | [14]

CC[N+]1(CC)CCC(OC(=O)C(O)(c2ccccc2)c2ccccc2)C1 (centres undefined)
inactive: [1] | [2] | [3] | [4] | [5] | [6] | [7] | [13] | [8] | [10] | [11] | [14]

C[C@]12CC[C@H]3[C@@H](CCC4=CC(=O)CC[C@@H]43)[C@@H]1CC[C@@H]2OC(=O)CCC1CCCCC1
inactive: [1] | [2] | [3] | [4] | [5] | [6] | [7] | [8]

Clc1ccc(C(c2ccc(Cl)cc2)C(Cl)(Cl)Cl)cc1
active: [9] 5.31 µM
inactive: [12] | [1] | [2] | [3] | [4] | [5] | [6] | [14]

Clc1cccc(SC2CCNCC2)n1
inactive: [1] | [2] | [3] | [4] | [5] | [6] | [7] | [13] | [8] | [10] | [11]

CCC(CC)(CNC(=O)CCCO)c1cccc(OC)c1
inactive: [1] | [2] | [3] | [4] | [5] | [6] | [7] | [13] | [8] | [9] | [10] | [14]

O=C1CN=C(c2ccccc2)c2cc([N+](=O)[O-])ccc2N1
inactive: [12] | [1] | [2] | [3] | [4] | [5] | [6] | [7] | [8] | [10]

CN[C@@H](C)Cc1ccccc1
inactive: [12] | [2] | [3] | [4] | [5]

CCc1cc2c(s1)-n1c(C)nnc1CN=C2c1ccccc1Cl
inactive: [1] | [2] | [3] | [4] | [5] | [6] | [7] | [13] | [8] | [9] | [10] | [14]

COc1cccc([C@@]2(O)CCCC[C@@H]2CN(C)C)c1
inactive: [12] | [2] | [3] | [4] | [5] | [6] | [7] | [13] | [8] | [9] | [10]
